Screening data as filed in PubChem.
TDP1 cell noCPT = qHTS for Inhibitors of human tyrosyl-DNA phosphodiesterase 1 (TDP1): qHTS in cells in absence of CPT | DT40 Tdp1-/- hTDP1 cells, no CPT, ATP luminescence, 48 h | Potency, µM (doses to about 46.2 µM), hits mostly inhibitors | hit rate 15% among 420,000; further: nearly all actives have a fitted effect of over 55% in size
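Camptothecin absent (DMSO only). Human TDP1-complemented DT40 knockout cells, 400 cells/well, 37 °C for minimum 48 hr; ATP measured via CellTiter-Glo, 30 min dark incubation, luminescence.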
HT1080 IDH1KD tx = toxicity to HT-1080 IDH1 knockdown cells (counter line). HT-1080 IDH1 knockdown viability, ATP luminescence, 48 h. Potency, µM (top dose mostly 46.1 µM), actives largely listed as cytotoxic. hit rate 2% among 360,000
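% activity derives from luminescence (CellTiter-Glo), normalised to DMSO and no-cell wells. HT-1080-IDH1KD cells, 750/well, had 48 h compound exposure at 37 °C.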
IL1B secr inh = blocks inflammasome-driven IL-1 beta release; hit rate 4.7% among 360,000; THP-1 LPS/ATP IL-1B secretion, AlphaLISA, 16 h; active compounds read low; activity change, % at 57.5 µM; in the data active means activity change below about -50%; inconclusive means mostly about -30% to -49%
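Secreted IL-1B measured by AlphaLISA bead assay after 16 h compound exposure of THP-1 cells; compounds (final up to 57.5 uM) added 1 h before LPS (250 ng/mL) and ATP (1.25 mM) stimulation; lower signal means less secretion.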
HT1080-NT tox = kills 2HG-producing HT-1080-NT fibrosarcoma cells. Potency, µM (top dose mostly 46.1 µM), hits mostly cytotoxic. hit rate 1.6% among 360,000. HT-1080-NT fibrosarcoma viability, CellTiter-Glo ATP luminescence, 48 h;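 further: NT is the 2HG producing partner of a matched IDH1 knockdown line; nearly all actives have a fitted effect of over 55% in size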
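Fibrosarcoma NT cells, 750 per well in 5% FBS RPMI, were exposed to compound for 48 hours. Viability: CellTiter-Glo luminescence.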
ELG1 repair inh = blocks ELG1-dependent DNA repair in HEK293T cells. HEK293T ELG1-luciferase reporter, luminescence, 16 h; DNA damage induced by 5-fluorouridine. Potency, µM (doses to about 46.1 µM), usual class: inhibitors. hit rate 2.3% among 330,000. AID 504467; further: nearly all actives have a fitted effect of over 55% in size
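DMSO vehicle served as the neutral condition. Each well held 2,000 cells given 5-fluorouridine plus compound; after 16 hr at 37 °C/5% CO2, ONE-Glo was added and luciferase measured 30 min later.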
TDP1 cell CPT = growth inhibition of DT40 Tdp1-/-;hTDP1 cells with camptothecin (screen for TDP1 inhibitors) | AID 686979 | chicken DT40 Tdp1-/-;hTDP1 cells + 20 nM CPT, ATP luminescence, 48 h | hit rate 12% among 420,000 | Potency, µM (top dose mostly 46.2 µM), actives largely listed as inhibitors; further: nearly all actives have a fitted effect of over 55% in size
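Chicken DT40 Tdp1-/- cells complemented with human TDP1, 400 cells/well, exposed to compounds plus 20 nM camptothecin for at least 48 h at 37 C; viability read as ATP content by CellTiter-Glo luminescence.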
A number is an active result; . = inactive; ? = inconclusive; / = not tested or not shown; ! = not active in a repeat; [ ] = remark or other dose. Sampled rows, rich in hits. Any-hit rate of the full collection: about 19%. Unless noted, the call rests on the fitted dose curve; in most records, active means well fitted curve in the direction sought with a large enough effect; inconclusive means small, poorly fitted or top-dose-only effect, or another doubt; inactive means no such curve, though single readings can be large; an effect the other way counts as inactive or inconclusive.

SMILES	TDP1 cell noCPT	HT1080 IDH1KD tx	IL1B secr inh	HT1080-NT tox	ELG1 repair inh	TDP1 cell CPT
CCCCCCCC/C=C\CCCCCCCC(=O)OC[C@@H](O)[C@H]1OC[C@H](O)[C@H]1O	.	/	/	/	/	.
O=C(CCNC(=O)c1ccc(Br)cc1)Nc1ccccc1N1CCCCC1	?	.	-80	.	.	?
Cc1c(C(=O)N2CCCCCC2(C)C(=O)NCC(C)C)oc2ccccc12 (centres undefined)	18µM	.	.	.	/	?
COCCn1c(SCc2nc3scc(-c4ccc(Cl)cc4)c3c(=O)[nH]2)nnc1-c1cccc(C)c1	?	.	.	.	23µM	?
Cc1c(C(=O)NCCSCc2ccc(Cl)cc2Cl)cccc1[N+](=O)[O-]	?	?	-58	?	?	?
Cc1cccc2cc(CN(CCN(C)C)C(=S)NCc3ccco3)c(=O)[nH]c12	?	.	.	.	.	.
O=C(Nc1ccccc1N1CCN(C(=O)c2ccc(Cl)cc2)CC1)c1ccc2c(c1)OCO2	.	.	.	.	16µM	.
Clc1cccc(N2CCN(c3nc4ccccc4c4nc(-c5cccnc5)nn34)CC2)c1	?	/	/	/	/	.
O=C(C1CCCN(c2nnc(-n3cccc3)s2)C1)N1CCN(c2ccccc2)CC1 (centres undefined)	?	?	?	.	16µM	?
CCCNC(=O)Cc1c(C)n(C(=O)c2ccc(Cl)cc2)c2ccc(OC)cc12	?	.	.	.	?	20.6µM
COc1ccc(COC(=O)c2cccc(S(=O)(=O)N3CCN(C(C)=O)CC3)c2)cc1F	?	.	.	.	.	?
CC[C@]12c3[nH]c4cc(-c5ccco5)ccc4c3CCN1C(=O)[C@@H](CC(=O)NCCc1ccccn1)C[C@@H]2C(=O)N1CCN(C(=O)C2CC2)CC1	?	.	.	.	.	?
COC(=O)c1cc2ccccc2oc1=O	.	.	.	.	.	.
Brc1ccc(OCCOCCOc2cccc3cccnc23)cc1	23µM	.	?	.	/	?
O=C(OCCOc1ccccc1)c1cccc(S(=O)(=O)N2CCOCC2)c1	.	.	.	.	.	.
COc1ccc(NC(=O)c2sccc2-n2cccc2)cc1	?	.	.	.	.	.
COc1ccc(Br)cc1CNC(=O)CSc1cc(=O)n(C)c2ccccc12	.	/	/	/	/	.
Cc1nnc(Sc2cc(NCCO)c([N+](=O)[O-])c3nonc23)s1	2.3µM	?	.	?	.	3.3µM
COc1ccc(S(=O)(=O)N2CCC(C(=O)NC(C)c3ccccc3)CC2)cc1 (centres undefined)	?	/	/	/	/	.
Cc1cccc(-n2c3c(cc(-c4nc(-c5ccc(Cl)cc5)cs4)c2=O)C(=O)CC(C)(C)C3)c1	.	/	/	/	/	.
Fc1cccc(NC(=S)NCc2ccc(Cl)cc2)c1	?	.	.	.	.	?
COCc1cc(C)nc2sc3c(c12)NC(c1ccccc1C(=O)O)N(c1cccc(C(F)(F)F)c1)C3=O (centres undefined)	?	/	/	/	/	29µM
N#Cc1ccc(C(=O)Nn2cnnc2)cc1	.	.	.	.	.	.
O=C(NCC(c1ccco1)N1CCCC1)c1ccccc1F (centres undefined)	.	.	.	.	?	.
COc1ccc(-c2nc(SCC(=O)Nc3ccc4c(c3)OCCO4)c(-c3ccccc3)[nH]2)cc1	23µM	/	/	/	/	?
CCC(C)NCCOc1cccc(Br)c1 (centres undefined)	.	.	.	.	.	?
CCOC(=O)c1c(-c2ccc(OC)cc2)csc1NC(=O)COc1ccc2c(C)cc(=O)oc2c1	16µM	.	.	.	?	23µM
Cc1cc(NCCCN(C)C)n2nc(-c3cccs3)cc2n1	?	.[9.24 µM]	-109	.	?	.
COc1ccc(/C=C/C(=O)OCC(=O)NCC2CCCO2)cc1 (centres undefined)	.	.	.	.	.	.
